From PubChem
HSF1 inh – HSF1 inhibition | NIH3T3-HGL HSE-luciferase, MG132-induced, luminescence 8 h; active compounds read low | activity change, negative = inhibition, % at 7.5 µM (by protocol) | 300,000 tested, 0.77% active;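 active = more than half of replicate wells show activity change below -50%, luminescence cut by over half; inconclusive = some wells, but at most half, below -50%; inactive = no replicate well below -50%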;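 note: luciferase reports HSF-1 transcriptional activity via heat shock element; 0% = median of DMSO wells and -100% = zero luminescence signal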
HSF-1 act – increases HSF-1 driven luciferase reporter signal. AID 504408. activation, % at 9 µM. 300,000 tested, 1.7% active. NIH3T3-HGL HSF-1 luciferase reporter, MG132, 8 h; 100% = twice DMSO control signal;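 active = mean replicate activation of at least 50% with a set share of replicates each reaching 50%; inconclusive = only one of those two conditions met; inactive = mean below 50% and too few replicates reaching it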;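 note: 0% = median of the neutral control wells and 100% = twice that signal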
MITF act – increases MITF-driven TRPM1 promoter luciferase signal; SK-MEL-5 TRPM1-promoter luciferase, 24 h; % of positive control, neutral wells = 0; activation, % at 12.5 µM; 300,000 tested, 0.75% active; AID 588334;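 active = mean activation of at least 80% with every replicate also reaching 80%; inconclusive = mean reaches 80% but some replicate falls short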;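 note: 0% = neutral control wells and 100% = parthenolide positive control wells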
Wnt bcat act – Wnt/beta-catenin pathway activation; Wnt/beta-catenin reporter cell assay, activator, plate reader; activation, % at 9.35 µM; 300,000 tested, 1.2% active; in the data active = activation above about 30%, passing the limit was not always enough; inconclusive = no clear call, values can overlap the other calls;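 note: 0% = neutral control wells and 100% = positive control wells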
SMARCA2 activ – activators of SMARCA2 function | MG213 cells, MMTV-luciferase reporter, dexamethasone, overnight | activation, % at 9.1 µM | 370,000 tested, 1% active | AID 652017; in the data active = activation above about 7.8%;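 note: 0% = vehicle wells and 100% = reference activator wells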
esBAF inh – blocks esBAF chromatin remodeling in mouse ES cells | Bmi1-luciferase knock-in reporter, 24 h; 100% = twice the neutral-well signal | reporter increase, % at 12.5 µM | 350,000 tested, 2% active | AID 602393; in the data active = activation above about 40%; inconclusive = no clear call, values can overlap the other calls;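 note: 0% = median of the plate's neutral control wells and 100% = double that signal; a rise in the Bmi1 reporter signal indicates esBAF inhibition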
SMARCA2 conf – confirmation of SMARCA2 (BRM) function activators; AID 652260; MG213 cells, MMTV-luciferase with dexamethasone, luminescence, overnight; MG213 cells expressing E1A, Rb sequestered; DMSO wells 0%, reference activator 100%; 3,500 tested, 30% active; shares compounds with SMARCA2 activ; activation, % at 9.1 µM;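 active = activation above its plate's cutoff, the mean activation of tested wells plus 3 SD, cut at about 7.9% in these data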
VP16 Luc act – GAL4-VP16 reporter activation counter-screen. HEK293 GAL4-VP16 pG5luc reporter, luciferase luminescence; scaled: DMSO wells 0%, SAHA wells 100%. shares compounds with SMARCA2 activ. activation, % at 9.1 µM. 3,500 tested, 41% active. AID 686939;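 active = activation above the solvent-only control well mean plus 3 SD, averaged across control plates, cut at about 5.2% in these data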
An asterisk follows results filed as active; ? = inconclusive; · = no result given. Compounds with a hit are over-represented: about 4.3% of the library has one in this group of screens.

SMILES | HSF1 inh | HSF-1 act | MITF act | Wnt bcat act | SMARCA2 activ | esBAF inh | SMARCA2 conf | VP16 Luc act
C[C@H](CO)N1C[C@H](C)[C@@H](CN(C)S(=O)(=O)c2ccccc2)Oc2ncc(C#CCN(C)C)cc2C1=O | · | · | · | · | · | 1 | · | ·
CCOC(=O)[C@]12CCCC3=C1N(CCC3)C(=O)[C@@H](CC(=O)NCc1ccc(OC)c(OC)c1)C2 | · | · | · | · | 8.0* | · | -1 | 0
Cc1cc(C)nc(NS(=O)(=O)c2ccc(NC(=O)C3CC(=O)N(c4ccccc4)C3)cc2)n1 (stereo unspecified) | -7 | 3 | 32 | 2 | 8.2* | · | -2 | 1
CO[C@@H]1CN(C)C(=O)c2ccc(NS(=O)(=O)c3ccc(Cl)cc3)cc2OC[C@H](C)N(C(=O)NC(C)C)C[C@@H]1C | · | · | · | · | · | 2 | · | ·
COc1ccc(NC(=O)O/N=C/c2ccccc2Cl)cc1 | -10 | -2 | 51 | -1 | 10* | · | 4 | 3
N#Cc1ccccc1OCC(=O)Nc1ccc(S(=O)(=O)N2CCOCC2)cc1 | · | · | 19 | -7 | 9.6* | -1 | 2 | 1
O=C(NC(=S)Nc1ccc(Br)cn1)c1cccnc1 | 16 | 24 | 58 | ? | 8.3* | · | 9.8* | 0
CCn1c(-c2ccccc2O)n[nH]c1=S | 13 | 28 | -4 | · | 1 | · | · | ·
C=CCS/C(N)=N\N=C\c1c(O)ccc2ccccc12 | 31 | 22 | 58 | 99* | 12* | ? | 12* | 8.7*
Clc1ccc(-c2nnc(-c3ccccc3)o2)cn1 | 1 | 12 | · | 15 | 8.6* | 34 | 4 | 4
O=C(C[C@H]1C[C@@H]2c3cc(NC(=O)CC4CC4)ccc3O[C@@H]2[C@H](CO)O1)NCc1cc(F)ccc1F | · | · | · | · | · | 2 | · | ·
Cc1ccc(NC2CCCN(C(=O)c3ccc4nccnc4c3)C2)cc1C (stereo unspecified) | -5 | -5 | -11 | 0 | -3 | -3 | · | ·
ClCc1nnc(-c2cc3c(s2)CCCC3)o1 | 7 | 44 | -10 | 2 | 11* | · | -4 | 1
Cc1ccc(NC(=O)c2sc3nc(C)cc(C)c3c2N)cc1 | 14 | 23 | 83* | 36* | 9.9* | 4 | 7 | 15*
Cc1ccc(S(=O)(=O)Nc2ccc3c(c2)CC(=O)N([C@@H](C)CO)C[C@@H](C)[C@@H](CN(C)C)O3)cc1 | · | · | · | · | · | -1 | · | ·
O=c1cc(-c2ccc(O)cc2)oc2ccccc12 | 23 | 13 | · | 3 | 9.0* | 58* | 12* | 9.0*
COc1ccccc1NC(=O)CSc1nncn1-c1cccnc1 | 3 | 6 | -18 | -1 | 13* | -8 | 0 | 0
O=C(Nc1ccccc1)c1cnc2n(c1=O)CCS2 | 7 | 17 | 26 | 12 | 5 | 39 | · | ·
CC=Cc1ccc2n(c1=O)C[C@H]1[C@H](CO)[C@@H](C(=O)NC3CCC3)N(C(=O)C3CCC3)[C@@H]21 (mixture of isomers) | · | · | · | · | · | 3 | · | ·
CC(C)n1cnc2cc(NC(=O)c3ccco3)ccc21 | 13 | 7 | 57 | 19 | 9.6* | 17 | 13* | 9.6*
COc1cccc(C(=O)Nc2ccc(NC(=O)c3ccco3)nc2)c1 | 15 | 25 | 93* | · | 9.7* | 59* | 12* | 12*
COc1ccc(CNC(=O)C[C@H]2C=C[C@H](NC(=O)Nc3ccc4c(c3)OCO4)[C@H](CO)O2)cc1 | · | · | · | · | · | 3 | · | ·
Cc1ccc(OCc2cc(C(=O)N3CCN(c4ccccc4)CC3)no2)cc1C | 51 | 45 | 83* | 36* | 13* | ? | 6 | 6.4*
C=CCn1c(-c2c(C)nc3cc(C)ccn23)n[nH]c1=S | -2 | -4 | 1 | -2 | 9.1* | · | -3 | 0
O=c1cc(-c2cccc(Br)c2)oc2cccc(O)c12 | 6 | 12 | 16 | 14 | 1 | 33 | · | ·
SMILES | HSF1 inh | HSF-1 act | MITF act | Wnt bcat act | SMARCA2 activ | esBAF inh | SMARCA2 conf | VP16 Luc act
Cc1ccc(C(=O)NCCc2nc3ccccc3[nH]2)cc1[N+](=O)[O-] | -17 | -33 | 9 | 0 | 8.6* | · | -3 | -1
C[C@@H](NC(=O)C[C@@H]1CC[C@H]2[C@@H](COC[C@@H](O)CN2C(=O)Nc2cccc(Cl)c2)O1)c1ccccc1 | · | · | · | · | · | 3 | · | ·
C[C@H]1CN([C@@H](C)CO)C(=O)Cc2cc(N(C)C)ccc2O[C@@H]1CN(C)C(=O)Nc1ccc(C(F)(F)F)cc1 | · | · | · | · | · | -2 | · | ·
COc1cccc(C(=O)O/N=C(\N)c2ccc(C)cc2)c1 | 11 | 34 | 59 | 29 | 2 | 43 | · | ·
COc1ccc(S(=O)(=O)Nc2cccc(SC)c2)cc1C(=O)N1CCOCC1 | 3 | 4 | 12 | -2 | 9.6* | -5 | 0 | 0
Cc1ccc(NC(=O)/C(Cl)=C\c2ccccc2)cc1 | -10 | 6 | 44 | 17 | 4 | -38 | · | ·
CN1CCCC1(C)C(=O)Nc1ccc(-n2cccc2)cc1 (stereo unspecified) | · | · | · | -4 | 8.2* | 23 | 4 | 4
C[C@@H]1CN([C@@H](C)CO)S(=O)(=O)c2ccc(C3=CCCCC3)cc2O[C@H]1CN(C)S(=O)(=O)c1cn(C)cn1 | · | · | · | · | · | -7 | · | ·
Cc1cc(C(=O)Nc2cccc3c2O[C@H](CN(C)C(=O)Nc2ccc(C(F)(F)F)cc2)[C@@H](C)CN([C@H](C)CO)C3=O)n(C)n1 | · | · | · | · | · | -10 | · | ·
COC(=O)c1ccc(NC(=O)Nc2ccc3c(c2)nc(C)n3C)cc1 | -2 | -24 | 39 | 11 | 4 | 6 | · | ·
COc1ccc2cc3cc(C(=O)NCc4ccco4)oc3nc2c1 | 1 | 11 | 18 | 8 | -1 | · | · | ·
CCCS(=O)(=O)N1CCC(C(=O)NCCCN(CC)c2cccc(C)c2)CC1 | · | · | 4 | · | 1 | · | · | ·
O=C1NC(=Nc2ccc3ccccc3c2)S/C1=C/c1ccco1 | -3 | 3 | 14 | 0 | 10* | 15 | 6 | 4
O=C1CC(SC2=NCCS2)C(=O)N1c1ccc(Cl)cc1 (stereo unspecified) | -1 | -13 | 7 | -4 | -1 | · | · | ·
C[C@H]1CN([C@@H](C)CO)C(=O)c2cccc(NC(=O)Nc3ccc(C(F)(F)F)cc3)c2O[C@H]1CN(C)S(=O)(=O)c1ccc(Cl)cc1 | · | · | · | · | · | 7 | · | ·
O=C(Nc1ccccc1)[C@H]1[C@H](CO)[C@H]2Cn3c(cccc3=O)[C@H]2N1C(=O)C1CCC1 | · | · | · | · | · | -1 | · | ·
